Bioassay records (PubChem)
Hits are enriched below; roughly 14% of the tested compounds scored in any of these assays.
HCMV inh – qHTS Assay for inhibitors of the human cytomegalovirus (HCMV). actives 4.5% (n = 410,000). HFF cells, HCMV-luciferase reporter, 72 h; stronger effect = lower value. activity change, negative = inhibition, % at 57.5 µM. AID 1259415, 2018; in the data active = activity change below about -60%; inconclusive = no clear call, values can overlap the other calls; inactive = above about -39%
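Steps: HFFs plated, 16 h 37C; compounds added; HCMV-luciferase added to MOI 1 PFU/cell; 72 h 37C; OneGlo reagent, 5 min room temperature; luminescence read, normalized to controls.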
Lassa entry inh – qHTS for Inhibitors of binding or entry into cells for Lassa Virus; Potency, µM (highest dose often 37.9 µM), usual class: inhibitors; actives 1.2% (n = 300,000); Lassa virus pseudotype entry inhibition, cell reporter; AID 540256, 2011; calls by dose curve; tested in HEK293 cells; note: nearly all actives have a fitted effect of over 50% in size
Pf growth 48h – Primary qHTS for delayed death inhibitors of the malarial parasite plastid, 48 hour incubation; P. falciparum luciferase growth in erythrocytes, 48 h; Potency, µM (top dose mostly 28.7 µM), most hits filed as inhibitors; actives 5.9% (n = 310,000); AID 504832, 2011
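Luciferase-expressing parasites in RBCs, 2% Hct / 0.1% parasitemia final; RPMI 1640 + 0.5% Albumax; 37 C, 5% CO2, one generation; luminescence read-out, lower signal = inhibition.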
Pf growth 96h – Primary qHTS for delayed death inhibitors of the malarial parasite plastid, 96 hour incubation; P. falciparum luciferase reporter growth, 96 h; AID 504834, 2011; Potency, µM (doses to about 28.7 µM), usual class: inhibitors; actives 6.9% (n = 320,000)
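96 h incubation, 37 C, 5% CO2, of luciferase-reporter P. falciparum-infected RBCs (2% hematocrit, 0.05% parasitemia final) with test compounds; endpoint luminescence.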
HCV inh – qHTS Assay for Inhibitors of Hepatitis C Virus (HCV); Potency, µM (series often up to 41.8 µM), actives largely listed as inhibitors; actives 3.4% (n = 340,000); AID 651820, 2012; Huh7.5.1 HCVcc-Cre infection, luciferase reporter, 44 h
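Cells seeded at 1,000/well and cultured 4 h, then compounds added followed by HCVcc-Cre virus (~0.5 moi). After 44 h further culture, luciferase substrate was added, plates held 15 min at room temperature, and luminescence read for 15 sec.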
Marburg entry inh – qHTS for inhibitors of binding or entry into cells for Marburg Virus | Potency, µM (titrated, usually from 37.8 µM), actives largely listed as inhibitors | AID 540276, 2011 | actives 1.8% (n = 300,000) | Marburg virus pseudotyped entry inhibition, cell reporter; calls by dose curve; tested in HEK293 cells
A number is an active result; ! = repeats disagree; [ ] = dose if it differs, or a comment. Unless noted, calls come from the whole dose curve; as a rule, active = well fitted inhibition curve with a large enough effect; inconclusive = small, poorly fitted or top-dose-only effect, or another doubt; inactive = no such curve, though single readings can be large or run the other way.

Results for O=C(c1ccco1)N1CCN(Cc2cccc3ccccc23)CC1 ?
HCMV inh: inactive; Lassa entry inh: 10µM; Pf growth 48h: inconclusive; Pf growth 96h: inactive; HCV inh: inactive; Marburg entry inh: 5µM

How did Fc1ccc(CSc2ccc3nnc(-c4cccnc4)n3n2)cc1 do in these assays?
HCMV inh: inactive; Lassa entry inh: 13µM; Pf growth 48h: inactive; Pf growth 96h: inconclusive; HCV inh: inconclusive; Marburg entry inh: inactive

How did Cc1ccc2c(ccc[n+]2CC(=O)c2ccccc2)c1 do in these assays?
HCMV inh: inactive; Lassa entry inh: inactive; Pf growth 48h: 14.7µM; Pf growth 96h: inactive; HCV inh: inactive; Marburg entry inh: inactive

Results for Oc1ccc(-c2ccccc2)cc1CN1CCCCCC1 ?
HCMV inh: inactive; Lassa entry inh: inactive; Pf growth 48h: 0.657µM; Pf growth 96h: inconclusive; HCV inh: inactive; Marburg entry inh: inconclusive

How did O=C(COC(=O)Cn1cnc2ccccc21)Nc1ccc(F)c(F)c1 do in these assays?
HCMV inh: inactive; Lassa entry inh: inactive; HCV inh: inactive; Marburg entry inh: inactive

What do the screens show for `C#CCNC(=O)C1=C[C@H](c2cn(C(C)=O)c3ccccc23)C[C@H](OCc2ccc(CO)cc2)O1`?
HCMV inh: inactive; Pf growth 48h: inconclusive; Pf growth 96h: 10.4µM; HCV inh: inconclusive

Results for CC(C)OC(=O)C(C(=O)C(F)(F)F)c1cc(NS(=O)(=O)c2ccc3c4c(cccc24)C(=O)N3)ccc1O (centres undefined) ?
HCMV inh: inactive; Lassa entry inh: inactive; Marburg entry inh: inconclusive

How did OCCCn1c(-c2ccc(F)cc2)csc1=Nc1ccc(F)cc1 do in these assays?
HCMV inh: inactive; Lassa entry inh: inactive; Marburg entry inh: inconclusive

Results for COc1ccc(OC)c(NC(=O)c2c(NCc3ccc(N(C)C)cc3)sc3c2CCCC3)c1 ?
HCMV inh: inactive; Lassa entry inh: inactive

How did O=c1oc2ccccc2c2c1nnn2CCO do in these assays?
HCMV inh: -63; Lassa entry inh: inactive; Pf growth 48h: inactive; Pf growth 96h: inactive; HCV inh: inactive; Marburg entry inh: inactive

What do the screens show for `CC(C)C[C@@H](NC(=O)[C@@H](Cc1ccccc1)NC(=O)c1cnccn1)B(O)O`?
Pf growth 48h: 0.12µM; Pf growth 96h: 0.034µM

Results for CCc1nc2ccc(C(=O)N(CC)CCN(C)C)cn2c1N(C)Cc1cccs1 ?
HCMV inh: inactive

How did Cc1ccnc(NC(=O)c2cc(S(=O)(=O)NCc3ccccc3)ccc2C)c1 do in these assays?
HCMV inh: inactive; Pf growth 48h: inactive; Pf growth 96h: inactive; HCV inh: inactive

Results for CCN1CCN(C(=O)C2CCCN(c3ncnc4c3nc3n4CCCCC3)C2)CC1 (centres undefined) ?
HCMV inh: inactive; Lassa entry inh: inactive; Pf growth 48h: inconclusive; Pf growth 96h: 10µM; HCV inh: inactive; Marburg entry inh: inconclusive

Results for c1ccc2c(N3CCOCC3)nc(-c3ccncc3)nc2c1 ?
HCMV inh: inactive; Lassa entry inh: inactive; Pf growth 48h: 9.28µM; Pf growth 96h: inactive; HCV inh: inconclusive; Marburg entry inh: inconclusive

What do the screens show for `CC(C)OC(=O)C1C(=O)CC(C)(O)C(C(=O)OC(C)C)C1c1cccc(O)c1` (centres undefined)?
HCMV inh: inactive; Lassa entry inh: inactive; Pf growth 48h: inactive; Pf growth 96h: 4.1µM; HCV inh: inactive; Marburg entry inh: inactive

What do the screens show for `COc1cc(/C=N/NC(=O)C(Cc2c[nH]c3ccccc23)NC(=O)OCC(C)C)cc([N+](=O)[O-])c1O` (centres undefined)?
HCMV inh: inactive; Lassa entry inh: inconclusive; Pf growth 48h: inactive; Pf growth 96h: 11.7µM; HCV inh: inactive; Marburg entry inh: inactive

What do the screens show for `COc1ccc(/C=C/C(=O)Nc2ccc(S(=O)(=O)N3CCOCC3)cc2)c(OC)c1`?
HCMV inh: inconclusive; Pf growth 48h: 9.28µM; Pf growth 96h: 9.28µM; HCV inh: 10µM

Results for Cc1cccc2sc(N(Cc3cccnc3)C(=O)C3CCCCC3)nc12 ?
HCMV inh: inactive; Lassa entry inh: inactive
